{"source": "the supplement of paper PMC6555819", "data": [{"test_system": "LXRb homodimer (NR concentration 270 nM)", "experiment": "PBM binding z-score (relative to random genomic background probes); higher = stronger binding; sequences stand for … in GC…GCGATTGACAGCGTAGAATGAAGG", "summary_of_the_method": "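Random background probes are the reference for binding z-scores. These scores derive from regression-normalized fluorescence on custom Agilent 4×180K protein-binding microarrays incubated 1 h with ligand-free nuclear receptor dimers. Binding was detected with antibodies against each partner (one per run).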", "values": [{"sequence": "TCTCGGAGGACACGATGGTCAGAGCTTTCCAGAG", "PBM binding z-score": -1.39}, {"sequence": "GCTTACGGATCAAAGGTTATAGCATGAATAGAAT", "PBM binding z-score": -0.332}, {"sequence": "CTACCAAGGTGAACAAGGTCGTCGATTACTATTC", "PBM binding z-score": -0.568}, {"sequence": "AATACAGGGTCATCGTAGGCCAGTGTACGCACAG", "PBM binding z-score": 1.16}, {"sequence": "CCTGCTAGGTCATGGTCAGATAATCTACAGTATG", "PBM binding z-score": 0.146}, {"sequence": "CGAACTAGGTCAAAGGTCAAAGTCGAGCCAACCA", "PBM binding z-score": 2.53}, {"sequence": "AATACAGGGTCATTGTAGGCCAGAGTACGCACAG", "PBM binding z-score": 1.47}, {"sequence": "AGAATGAGGTTATACGTAGATCAGGGATGAAAGT", "PBM binding z-score": -0.152}, {"sequence": "ATCGAAAGGTCGAGGTGAGTTTAGAGAAAGGGAA", "PBM binding z-score": 0.473}, {"sequence": "TGAATGAGGTGATAAGATCAGGGAACGTTGCAAA", "PBM binding z-score": -0.466}, {"sequence": "ATCGAAAGGTCGAAGGTTAGTATACCCACCCGAA", "PBM binding z-score": 0.649}, {"sequence": "TCATATAGGTAAAGGGTGAAAGTCGGTGTGGTAA", "PBM binding z-score": 0.233}, {"sequence": "CCTTACGGGTCAAGGTTATAGCGCGGGTGGTACG", "PBM binding z-score": 0.134}, {"sequence": "CATCCAAGGTCAGAGAGGTCAGTGAATGCCGAGT", "PBM binding z-score": 1.57}, {"sequence": "CCTTACGGGGCACTGACAGGTTATAGCATTTGGA", "PBM binding z-score": -0.831}, {"sequence": "TGAATGAGGTTAAAAATCAGGGAACGTGGCGTCG", "PBM binding z-score": 0.545}, {"sequence": "TTACCAAGGTGAAAGGTTGTTGATGCACGCCTTG", "PBM binding z-score": -0.595}, {"sequence": "CCTAGCAGGCCCGGGTCACTCAAGCATTTCGCTT", "PBM binding z-score": -0.958}, {"sequence": "AGTCAAAGTTCACCAGGTAACGTAAGATTCAGCT", "PBM binding z-score": 1.05}, {"sequence": "TCTTGTAGATCAAGCCGGTTAAGAAAGCCTGAGT", "PBM binding z-score": -0.0874}, {"sequence": "TCGAGTAGGTTAGGGGCCTTCAGAATGGCGTCGA", "PBM binding z-score": -0.986}, {"sequence": "GCTGGGAGGACAAGGTCAGAGCTTTGTCCGTAGA", "PBM binding z-score": -0.657}]}]}
